Among the data in PubChem BioAssay AID1546 (The Scripps Research Institute Molecular Screening Center, 2009) are activation values, retold here.

This is one part of the list. Activity calls are given as the source filed them. No stated cut-off is given here; in the data, active means activation above about 45%; inactive means the rest.

The target of this assay is Neuropeptide Y receptor type 1 (Homo sapiens) (UniProt P25929). Briefly: NPY-Y1 potentiators or agonists, confirmation, cell-based (AID 1546).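 Further: cells challenged with NPY at its EC10 plus isoproterenol stimulus.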 As to conditions: cell-based NPY-Y1 potentiator/agonist assay; at 3.6 µM; hits give high values.
Neuropeptide Y receptor type 1 (Homo sapiens), sequence (P25929 whole entry, looked up): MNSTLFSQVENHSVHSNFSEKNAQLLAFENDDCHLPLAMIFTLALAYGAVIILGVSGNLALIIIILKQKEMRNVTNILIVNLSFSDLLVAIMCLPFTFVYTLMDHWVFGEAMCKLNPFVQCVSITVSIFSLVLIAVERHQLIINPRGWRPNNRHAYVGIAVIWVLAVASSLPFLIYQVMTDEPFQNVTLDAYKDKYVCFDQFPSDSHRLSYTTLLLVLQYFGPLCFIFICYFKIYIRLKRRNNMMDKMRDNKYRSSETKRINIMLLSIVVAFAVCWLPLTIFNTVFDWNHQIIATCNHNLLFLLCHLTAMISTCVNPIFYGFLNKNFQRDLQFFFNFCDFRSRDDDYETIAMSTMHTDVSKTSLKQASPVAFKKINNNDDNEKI
Take `Cc1ccccc1NCC(=O)N/N=C\c1ccc([N+](=O)[O-])s1`: the activation is 34.6% (inactive).
Next, `O=[N+]([O-])c1cc(Cl)cc(/C=N/NC(=S)Nc2cc(S(=O)(=O)N3CCOCC3)ccc2Cl)c1O`: 72.1% (active); `CC(=O)c1ccc(NC(=O)C2CC(=O)Nc3nc4ccccc4n32)cc1` (stereo unspecified): 38.7% (inactive).
For `N#Cc1ccc(C(=O)Nc2nc(-c3cccs3)c(C(=O)C(F)(F)F)s2)cc1` the value was -50.3% (inactive).
With `CSc1nc(-c2ccco2)nn1C(=O)c1ccccc1Cl`, the activation is 31.6% (inactive).
Next, `CC1=C/C(=N\OS(=O)(=O)c2ccccc2)C=CC1=O`: 7.41% (inactive); `CN1C(=O)c2ccccc2C(C(=O)NCCCN2CCCC2)C1c1c[nH]c2ccccc12` (stereo unspecified): 7.17% (inactive); `O=C(c1cccs1)N1CCN(C(=O)N2CCOCC2)CC1`: -4.4% (inactive).
Next, `COC(=O)c1ccc(NC(=O)CN(c2ccc(C)cc2)S(=O)(=O)c2c(C)n[nH]c2C)cc1`: 43% (inactive); `O=C(Nc1ccc2c(c1)CCC2)c1cccc(S(=O)(=O)Nc2ccccc2Cl)c1`: 5.62% (inactive); `COCCn1nnnc1C(c1ccccc1Cl)N1CCN(c2ccccc2OC)CC1` (stereo unspecified): -14.9% (inactive).
For `O=C(Nc1ccccc1C(F)(F)F)c1cc(-c2ccc(O)cc2)on1` the value was 2.15% (inactive); for `Cc1cccc(OCC(O)CN2CCN(CCN3C(=O)c4cccc5cccc(c45)C3=O)CC2)c1C` (stereo unspecified), 63.5% (active).
`O=C1/C(=C/c2coc3ccc(O)cc3c2=O)SC(=S)N1c1ccccc1`: the activation is 26.1% (inactive).
As to `COC(=O)c1sc(-c2ccc(C(C)(C)C)cc2)cc1NC(=O)/C=C/C(=O)O`, the activation was 40.8% (inactive).
For `CCn1c2ccccc2c2cc(NC(=O)Nc3ccc([N+](=O)[O-])cc3C)ccc21`, the activation is 26.1% (inactive).
